Several values for one entry are separate records, joined by “and”; a condition that tells them apart may be missing. Identical values can stand only once. Results filed as inconclusive are left out. Entries that show only a call come without a potency. Activity calls are given as the source filed them. Unless noted, calls follow the shape of the dose curve; as a rule, active = well fitted curve in the direction sought with a large enough effect; inconclusive = small, poorly fitted or top-dose-only effect, or another doubt; inactive = no such curve, though single readings can be large; an effect the other way counts as inactive or inconclusive.
Key:
[1] = molecular target: Thyrotropin-releasing hormone receptor (Homo sapiens) (UniProt P34981); test: qHTS for Small Molecule Agonists and Allosteric Enhancers of Human TRH Receptor: Validation Screen for Agonists (AID 493127;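 active = calcium activation more than 3 SD above the typical response in the agonist read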;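 also: intracellular calcium rise by fluo-8 fluorescence before TRH EC20 addition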); details: TRH receptor agonist cell assay; at 2 µM; stronger effect = higher value
In short: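 Kinetic fluorescence assay of agonist-induced calcium release: overnight-plated TRHR cells, room-temperature fluo-8 loading, baseline then compound addition with per-second reads.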

[2] = qHTS for Inhibitors of Cell Surface uPA Generation: Validation Assay (AID 493164);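 also: RAW 264.7 macrophage cells exposed to compound for 18 h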
In short: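 Compounds are titrated over seven points (2.45 nM–38.3 uM final) onto pre-plated RAW 264.7 cells and incubated for 18 h. Retained intracellular ATP, measured with ATP-Lite, indicates blocked lethal factor entry.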

[3] = molecular target: Galactokinase (Homo sapiens) (UniProt P51570); test: qHTS Validation Assay for Inhibitors of Human Galactokinase (GALK) (AID 493189)
In short: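 Inhibition was measured as remaining ATP, detected by luciferase luminescence after a 1 h room-temperature reaction. Final conditions: 5 nM GALK, 100 uM galactose, 35 uM ATP, pH 8.0 HEPES buffer.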

[4] = molecular target: Peptidyl-prolyl cis-trans isomerase NIMA-interacting 1 (Homo sapiens) (UniProt Q13526); test: qHTS Validation Assay to Find Inhibitors of Pin1 (AID 504536; active = well fitted inhibition curve with a large enough effect in the polarisation, with a control signal flat, not every such curve was filed as active; the % refers to the polarisation)
In short: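 Fluorescence polarization competition: compounds (titration) displace HiFluor-488-labeled Pin1-1b peptide from Pin1 (0.3 uM final) in pH 7.5 HEPES buffer with DTT, 10 min at room temperature; %Activity normalized to no-enzyme wells, curves fitted.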

[5] = molecular target: Phosphoglycerate kinase, glycosomal (Trypanosoma brucei brucei) (UniProt P07378); test: qHTS Validation Assay to Find Inhibitors of Phosphoglycerate Kinase (AID 504547)
In short: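 Compounds are pinned into the substrate/PGK mixture, and GAPDH (100nM final) is added to start the reaction by producing 1,3-BPG. After 60 minutes at room temperature, Kinase-Glo Plus is added and luminescence is measured 10 minutes later.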

[6] = molecular target: phosphoglycerate mutase (Leishmania major) (UniProt Q4Q090); test: qHTS Validation Assay to Find Inhibitors of Phosphoglycerate Mutase (AID 504548); also: series mostly up to about 58 µM
In short: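 Lm PGAM at 1.25 nM final with substrate in 100 mM TEA pH 7.6, 5 mM MgCl2, 0.01% Tween-20; 45 min at room temperature. Kinase-GloPlus added, 10 min, end-point luminescence read.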

[7] = molecular target: ATPase family AAA domain-containing protein 5 (Homo sapiens) (UniProt Q96QE3); test: Validation screen for small molecules that inhibit ELG1-dependent DNA repair in human embryonic kidney (HEK293T) cells expressing luciferase-tagged ELG1 (AID 493107);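 also: cells co-treated with the DNA-damaging agent 5-fluorouridine alongside compound; series mostly up to about 46 µM; inhibitors lower the ELG1-luciferase luminescence signal; nearly all actives have a fitted effect of over 70% in size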
In short: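 Compounds reducing 5-fluorouridine-driven ELG1-luciferase signal in HEK293T cells were scored; exposure lasted 16 hr at 37 °C with luminescence detected via ONE-Glo.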

[8] = Nrf2 qHTS screen for inhibitors: Validation (AID 493153; active = well fitted inhibition curve with a large enough effect in the main read-out, with a control signal flat, not every such curve was filed as active; also: potency is read from the fitted curve at half-maximal effect); details: Potency: luciferase luminescence; viability change: measured here: cytotoxicity max response
In short: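 In this counterscreened reporter format, each well gives two signals: CellTiter-Fluor fluorescence for cytotoxicity and ARE-luciferase luminescence for Nrf2 function. A549 ARE_Fluc cells in 5% FBS OPTI-MEM were exposed to compound titrations for 18-24 h.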

[9] = Validation screen for small molecules that induce DNA re-replication in SW480 colon adenocarcinoma cells (AID 504364)
In short: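 Hoechst-stained SW480 nuclei, imaged at 405 nm excitation after 48 hr compound exposure, were counted for elevated DNA content as the re-replication signal.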

[10] = Validation screen for small molecules that induce genotoxicity in human embryonic kidney (HEK293T) cells expressing luciferase-tagged ELG1 (AID 493106); also: potency is read from the fitted curve at half-maximal effect
In short: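 In this validation screen, increased ELG1-luciferase signal flags compounds causing genetic stress. HEK293T reporter cells are treated 16 hr (37 °C, 5% CO2), developed with ONE-Glo for 30 min at room temperature, and imaged on a CCD-based reader.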

Thyrotropin-releasing hormone receptor (Homo sapiens), sequence (P34981 whole entry, looked up): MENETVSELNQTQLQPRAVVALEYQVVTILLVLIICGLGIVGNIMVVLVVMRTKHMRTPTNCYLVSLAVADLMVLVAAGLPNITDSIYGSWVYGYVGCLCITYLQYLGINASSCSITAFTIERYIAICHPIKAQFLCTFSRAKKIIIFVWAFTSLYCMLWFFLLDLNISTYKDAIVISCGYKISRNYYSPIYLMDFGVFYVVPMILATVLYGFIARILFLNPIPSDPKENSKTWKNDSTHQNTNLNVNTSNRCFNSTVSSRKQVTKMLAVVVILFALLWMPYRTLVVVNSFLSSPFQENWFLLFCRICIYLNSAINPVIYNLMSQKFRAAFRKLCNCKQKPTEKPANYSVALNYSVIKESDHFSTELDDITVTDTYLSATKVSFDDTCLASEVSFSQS
Galactokinase (Homo sapiens), sequence (P51570 whole entry, looked up): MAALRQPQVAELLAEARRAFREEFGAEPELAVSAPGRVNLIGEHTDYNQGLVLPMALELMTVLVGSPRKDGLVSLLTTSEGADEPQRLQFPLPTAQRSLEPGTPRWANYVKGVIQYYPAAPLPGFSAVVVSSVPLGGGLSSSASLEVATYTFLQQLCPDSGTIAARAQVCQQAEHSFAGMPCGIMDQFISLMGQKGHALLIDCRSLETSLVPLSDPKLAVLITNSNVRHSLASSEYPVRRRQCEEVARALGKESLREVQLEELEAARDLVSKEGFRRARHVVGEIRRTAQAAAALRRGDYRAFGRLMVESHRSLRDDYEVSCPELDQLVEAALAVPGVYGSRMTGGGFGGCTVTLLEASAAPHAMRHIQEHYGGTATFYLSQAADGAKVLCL
Phosphoglycerate kinase, glycosomal (Trypanosoma brucei brucei), sequence (P07378 whole entry, looked up): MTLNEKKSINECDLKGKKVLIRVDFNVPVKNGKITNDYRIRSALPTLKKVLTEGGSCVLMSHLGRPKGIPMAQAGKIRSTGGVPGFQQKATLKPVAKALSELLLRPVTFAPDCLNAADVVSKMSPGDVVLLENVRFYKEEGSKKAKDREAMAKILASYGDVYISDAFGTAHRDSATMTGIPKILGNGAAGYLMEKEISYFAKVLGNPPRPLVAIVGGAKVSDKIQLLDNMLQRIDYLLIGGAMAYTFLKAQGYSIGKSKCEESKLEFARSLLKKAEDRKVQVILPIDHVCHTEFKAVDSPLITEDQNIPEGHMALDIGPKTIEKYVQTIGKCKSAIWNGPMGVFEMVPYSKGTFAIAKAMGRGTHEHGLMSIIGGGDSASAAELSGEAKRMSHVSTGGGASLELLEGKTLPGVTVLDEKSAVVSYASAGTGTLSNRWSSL
Peptidyl-prolyl cis-trans isomerase NIMA-interacting 1 (Homo sapiens), sequence (Q13526 whole entry, looked up): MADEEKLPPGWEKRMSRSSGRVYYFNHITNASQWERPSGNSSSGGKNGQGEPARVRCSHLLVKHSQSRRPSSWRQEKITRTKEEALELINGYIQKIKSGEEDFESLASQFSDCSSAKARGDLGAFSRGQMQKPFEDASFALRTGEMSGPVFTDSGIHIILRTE
ATPase family AAA domain-containing protein 5 (Homo sapiens), sequence (Q96QE3 whole entry, looked up, the tested form may be a part): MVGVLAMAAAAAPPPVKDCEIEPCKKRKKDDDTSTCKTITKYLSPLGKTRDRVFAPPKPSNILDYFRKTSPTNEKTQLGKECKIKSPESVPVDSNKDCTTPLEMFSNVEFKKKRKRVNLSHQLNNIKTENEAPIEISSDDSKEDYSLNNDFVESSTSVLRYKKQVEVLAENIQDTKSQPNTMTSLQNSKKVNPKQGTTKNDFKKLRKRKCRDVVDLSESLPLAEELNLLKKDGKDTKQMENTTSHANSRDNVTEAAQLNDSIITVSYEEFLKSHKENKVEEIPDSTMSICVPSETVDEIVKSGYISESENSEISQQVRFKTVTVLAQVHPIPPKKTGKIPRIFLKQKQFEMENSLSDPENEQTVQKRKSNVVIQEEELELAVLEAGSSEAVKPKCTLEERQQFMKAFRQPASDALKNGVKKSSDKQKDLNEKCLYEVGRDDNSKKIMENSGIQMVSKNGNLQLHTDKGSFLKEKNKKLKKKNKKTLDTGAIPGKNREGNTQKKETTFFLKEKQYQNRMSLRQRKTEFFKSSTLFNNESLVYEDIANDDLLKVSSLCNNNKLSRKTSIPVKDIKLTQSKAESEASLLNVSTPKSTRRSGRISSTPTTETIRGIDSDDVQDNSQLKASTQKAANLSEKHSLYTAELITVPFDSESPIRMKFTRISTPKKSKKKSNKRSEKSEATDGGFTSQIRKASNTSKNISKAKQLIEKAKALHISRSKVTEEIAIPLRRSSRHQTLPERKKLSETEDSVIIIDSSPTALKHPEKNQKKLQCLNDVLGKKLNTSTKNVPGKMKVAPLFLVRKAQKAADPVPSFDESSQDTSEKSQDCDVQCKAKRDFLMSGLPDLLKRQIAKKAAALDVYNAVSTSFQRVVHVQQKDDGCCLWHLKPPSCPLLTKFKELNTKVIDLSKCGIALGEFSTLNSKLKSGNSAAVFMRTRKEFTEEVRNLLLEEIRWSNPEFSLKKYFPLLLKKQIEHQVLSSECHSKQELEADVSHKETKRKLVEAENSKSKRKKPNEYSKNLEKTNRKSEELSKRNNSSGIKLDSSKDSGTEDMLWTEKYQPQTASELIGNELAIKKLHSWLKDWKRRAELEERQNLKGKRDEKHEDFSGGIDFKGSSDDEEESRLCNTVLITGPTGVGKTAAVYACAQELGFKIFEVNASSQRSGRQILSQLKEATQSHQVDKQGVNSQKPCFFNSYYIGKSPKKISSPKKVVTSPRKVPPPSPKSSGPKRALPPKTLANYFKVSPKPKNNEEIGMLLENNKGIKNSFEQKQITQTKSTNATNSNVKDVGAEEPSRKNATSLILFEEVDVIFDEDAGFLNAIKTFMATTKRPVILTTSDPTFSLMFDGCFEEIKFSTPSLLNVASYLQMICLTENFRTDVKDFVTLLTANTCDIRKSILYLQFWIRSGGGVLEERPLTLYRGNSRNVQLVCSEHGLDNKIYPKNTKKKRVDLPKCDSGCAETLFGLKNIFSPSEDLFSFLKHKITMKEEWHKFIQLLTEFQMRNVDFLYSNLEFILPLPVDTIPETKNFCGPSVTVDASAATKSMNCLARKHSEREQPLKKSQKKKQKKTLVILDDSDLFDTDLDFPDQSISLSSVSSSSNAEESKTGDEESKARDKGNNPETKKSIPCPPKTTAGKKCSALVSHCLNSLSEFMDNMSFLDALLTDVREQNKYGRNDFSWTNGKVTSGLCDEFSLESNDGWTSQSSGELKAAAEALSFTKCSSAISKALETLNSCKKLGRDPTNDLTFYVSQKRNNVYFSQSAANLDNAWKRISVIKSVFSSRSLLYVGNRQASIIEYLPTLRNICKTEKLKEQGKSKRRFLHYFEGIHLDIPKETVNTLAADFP
phosphoglycerate mutase (Leishmania major), sequence (Q4Q090 1-553): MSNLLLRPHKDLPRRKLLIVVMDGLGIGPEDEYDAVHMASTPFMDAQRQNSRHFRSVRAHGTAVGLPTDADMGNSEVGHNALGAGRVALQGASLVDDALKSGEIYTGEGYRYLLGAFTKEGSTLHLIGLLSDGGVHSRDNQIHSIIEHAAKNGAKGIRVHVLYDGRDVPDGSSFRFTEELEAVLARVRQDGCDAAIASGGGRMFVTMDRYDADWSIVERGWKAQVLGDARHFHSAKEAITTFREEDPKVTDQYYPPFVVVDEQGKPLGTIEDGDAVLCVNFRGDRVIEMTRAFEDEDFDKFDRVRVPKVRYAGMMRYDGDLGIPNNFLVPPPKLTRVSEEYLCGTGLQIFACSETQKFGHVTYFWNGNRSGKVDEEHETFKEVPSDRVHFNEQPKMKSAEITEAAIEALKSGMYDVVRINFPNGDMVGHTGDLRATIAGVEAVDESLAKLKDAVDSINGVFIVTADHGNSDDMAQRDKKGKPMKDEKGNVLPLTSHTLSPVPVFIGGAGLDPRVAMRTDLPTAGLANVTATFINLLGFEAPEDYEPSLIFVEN

Compound	activation [1]	outcome [2]	Potency [3]	Potency [4]	Potency [5]	outcome [6]	Potency [7]	Potency [8]	viability change [8]	Potency [9]	Potency [10]
COc1cc2c(c(OC)c1OC)-c1ccc(OC)c(=O)cc1[C@@H](NC(C)=O)CC2	0% (inactive)	inactive	inactive	inactive	inactive	inactive					
CCC1(c2ccccc2)C(=O)NCNC1=O		inactive	inactive	inactive	inactive	inactive	inactive	inactive	0.001%	inactive	
Cc1cn([C@H]2C[C@H](N=[N+]=[N-])[C@@H](CO)O2)c(=O)[nH]c1=O		inactive			inactive	inactive		inactive	8.03%		
CC#C[C@]1(O)CC[C@H]2[C@@H]3CCC4=CC(=O)CCC4=C3[C@@H](c3ccc(N(C)C)cc3)C[C@@]21C		inactive		inactive	inactive	inactive		23.1 µM (active)	-7.52%		inactive
CN1C2CCC1CC(OC(=O)C(CO)c1ccccc1)C2 (stereo not given)		inactive	inactive	inactive	inactive	inactive		inactive	0.769% and 1.89%	inactive	inactive
Cc1cnc(C(=O)NCCc2ccc(S(=O)(=O)NC(=O)NC3CCCCC3)cc2)cn1		inactive		inactive	inactive	inactive		inactive	-0.248%	inactive	inactive
COc1ccccc1OCCNCC(O)COc1cccc2[nH]c3ccccc3c12 (stereo not given)		inactive		inactive	inactive	inactive		inactive	-0.159%		inactive
CCN1CCCC1CNC(=O)c1cc(S(=O)(=O)CC)c(N)cc1OC (stereo not given)		inactive		inactive	inactive	inactive		inactive	7.74%		inactive
COc1ccc(CCN(C)CCCC(C#N)(c2ccc(OC)c(OC)c2)C(C)C)cc1OC (stereo not given)	7.06% (inactive)	inactive		inactive	inactive	inactive					
Cn1ccc2cc3c(cc21)CCN3C(=O)Nc1cccnc1	0.875% (inactive)	inactive	inactive	inactive	inactive	inactive		inactive	-2.16%	inactive	
O=C(Nc1ccc([N+](=O)[O-])cc1Cl)c1cc(Cl)ccc1O		inactive	inactive	inactive	inactive	inactive					inactive
CN(C)C(=O)C(CCN1CCC(O)(c2ccc(Cl)cc2)CC1)(c1ccccc1)c1ccccc1	17% (inactive)	inactive	inactive	inactive	inactive	inactive	inactive				
COc1cc2nc(N(C)CCCNC(=O)C3CCCO3)nc(N)c2cc1OC (stereo not given)		inactive		inactive	inactive	inactive		inactive	-7.87%		inactive
Cn1c(=O)c2[nH]cnc2n(C)c1=O	0.688% (inactive)	inactive	inactive	inactive	inactive	inactive	inactive	inactive	0.231%	inactive	
Cc1cc(C(C)(C)C)cc(C)c1CC1=NCCN1		inactive	inactive	inactive	inactive	inactive		inactive	1.17%	inactive	inactive
COc1ccc2c(c1)c(CC(=O)O)c(C)n2C(=O)c1ccc(Cl)cc1		inactive	inactive	inactive	inactive	inactive				inactive	inactive
Clc1ccc2nsnc2c1NC1=NCCN1		inactive		inactive	inactive	inactive		inactive	-2.06%		inactive
O=C(c1ccc(OCCN2CCCCC2)cc1)c1c(-c2ccc(O)cc2)sc2cc(O)ccc12		inactive	inactive	inactive	inactive	inactive				inactive	inactive
CCOC(=O)Nc1ccc(NCc2ccc(F)cc2)nc1N		inactive				inactive				inactive	inactive
COc1cc2nc(N3CCN(C(=O)c4ccco4)CC3)nc(N)c2cc1OC		inactive		inactive	inactive	inactive		inactive	-4.77%		
CCOC(=O)c1ncn2c1CN(C)C(=O)c1cc(F)ccc1-2		inactive	inactive	inactive	inactive	inactive		inactive	2.56%	inactive	inactive
O=C(c1ccc(F)cc1)C1CCN(CCn2c(=O)[nH]c3ccccc3c2=O)CC1		inactive	inactive	inactive	inactive	inactive		inactive	2.61%	inactive	inactive
NC12CC3CC(CC(C3)C1)C2		inactive		inactive						inactive	inactive
CN1CCC(=C2c3ccccc3C=Cc3ccccc32)CC1		inactive	inactive	inactive	inactive	inactive		inactive	17%	inactive	inactive
CC(C)C(=O)Nc1ccc([N+](=O)[O-])c(C(F)(F)F)c1	-0.438% (inactive)	inactive	inactive	inactive	inactive	inactive				inactive	
CN1CCC(=C2c3ccccc3CC(=O)c3sccc32)CC1		inactive	inactive	inactive	inactive	inactive		inactive	-3.17%	inactive	inactive
CC(COc1ccccc1)N(CCCl)Cc1ccccc1 (stereo not given)		inactive	inactive	inactive	inactive	inactive				inactive	inactive
O=c1c(-c2ccc(O)cc2)coc2cc(O)cc(O)c12		inactive	inactive	inactive	inactive	inactive		inactive	-6.66%	inactive	9.2 µM (active)

Reference: PubChem BioAssay (NCATS)
